Results taken from the supplement of paper PMC7411054.

How the values were obtained:
Assay in all cases: phenotypically active (imaging signature differs from DMSO and reproducible) at any of 0.3-9 uM (binary (1 = active, 0 = inactive)); higher = active
Details in all cases: treatment time: 24 h
A549-ACTB-RAB5A = system: A549-ACTB-RAB5A
Outline: (§1)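 Phenotypic activity depended on meeting both a deviation and a reproducibility criterion. The fifteen gene-edited A549, HepG2 and WPMY1 reporter lines were treated at 0.3, 1, 3 or 9 µM for 24 h, four wells each, then imaged live with features normalised to solvent control wells. Deviation required ≥3 of 4 wells past the 95th percentile of control Euclidean distances, and reproducibility a median replicate Pearson correlation above the 95th percentile of non-replicates.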

A549-CANX-COX4 = system: A549-CANX-COX4
Outline: as §1

A549-GM130-SQSTM1 = system: A549-GM130-SQSTM1
Outline: as §1

A549-TP53BP1-CLTA = system: A549-TP53BP1-CLTA
Outline: as §1

A549-TUBA1B-RELA = system: A549-TUBA1B-RELA
Outline: as §1

HepG2-ACTB-RAB5A = system: HepG2-ACTB-RAB5A
Outline: as §1

HepG2-CANX-COX4 = system: HepG2-CANX-COX4
Outline: as §1

HepG2-GM130-SQSTM1 = system: HepG2-GM130-SQSTM1
Outline: as §1

HepG2-TP53BP1-CLTA = system: HepG2-TP53BP1-CLTA
Outline: as §1

HepG2-TUBA1B-RELA = system: HepG2-TUBA1B-RELA
Outline: as §1

WPMY1-ACTB-RAB5A = system: WPMY1-ACTB-RAB5A
Outline: as §1

WPMY1-CANX-COX4 = system: WPMY1-CANX-COX4
Outline: as §1

WPMY1-GM130-SQSTM1 = system: WPMY1-GM130-SQSTM1
Outline: as §1

WPMY1-TP53BP1-CLTA = system: WPMY1-TP53BP1-CLTA
Outline: as §1

WPMY1-TUBA1B-RELA = system: WPMY1-TUBA1B-RELA
Outline: as §1

Measured: phenotypically active

Cc1ncc([N+](=O)[O-])n1CCOC(=O)NC(Nc1ncccn1)C(Cl)(Cl)Cl (stereo not given) [Apcin]
inactive: A549-ACTB-RAB5A 0 | A549-CANX-COX4 0 | A549-GM130-SQSTM1 0 | A549-TP53BP1-CLTA 0 | A549-TUBA1B-RELA 0 | HepG2-ACTB-RAB5A 0 | HepG2-CANX-COX4 0 | HepG2-GM130-SQSTM1 0 | HepG2-TP53BP1-CLTA 0 | HepG2-TUBA1B-RELA 0 | WPMY1-ACTB-RAB5A 0 | WPMY1-CANX-COX4 0 | WPMY1-GM130-SQSTM1 0 | WPMY1-TP53BP1-CLTA 0 | WPMY1-TUBA1B-RELA 0

O=C(O)C(CO)c1ccccc1 (stereo not given) [Tropic acid]
inactive: A549-ACTB-RAB5A 0 | A549-CANX-COX4 0 | A549-GM130-SQSTM1 0 | A549-TP53BP1-CLTA 0 | A549-TUBA1B-RELA 0 | HepG2-ACTB-RAB5A 0 | HepG2-CANX-COX4 0 | HepG2-GM130-SQSTM1 0 | HepG2-TP53BP1-CLTA 0 | HepG2-TUBA1B-RELA 0 | WPMY1-ACTB-RAB5A 0 | WPMY1-CANX-COX4 0 | WPMY1-GM130-SQSTM1 0 | WPMY1-TP53BP1-CLTA 0 | WPMY1-TUBA1B-RELA 0

OC[C@H]1O[C@@H](Oc2ccc(O)cc2)[C@H](O)[C@@H](O)[C@@H]1O [Arbutin]
inactive: A549-ACTB-RAB5A 0 | A549-CANX-COX4 0 | A549-GM130-SQSTM1 0 | A549-TP53BP1-CLTA 0 | A549-TUBA1B-RELA 0 | HepG2-ACTB-RAB5A 0 | HepG2-CANX-COX4 0 | HepG2-GM130-SQSTM1 0 | HepG2-TP53BP1-CLTA 0 | HepG2-TUBA1B-RELA 0 | WPMY1-ACTB-RAB5A 0 | WPMY1-CANX-COX4 0 | WPMY1-GM130-SQSTM1 0 | WPMY1-TP53BP1-CLTA 0 | WPMY1-TUBA1B-RELA 0

COP(=O)(OC)OC(c1ccc(Cl)cc1)P(=O)(OC)OC (stereo not given)
inactive: A549-ACTB-RAB5A 0 | A549-CANX-COX4 0 | A549-GM130-SQSTM1 0 | A549-TP53BP1-CLTA 0 | A549-TUBA1B-RELA 0 | HepG2-ACTB-RAB5A 0 | HepG2-CANX-COX4 0 | HepG2-GM130-SQSTM1 0 | HepG2-TP53BP1-CLTA 0 | HepG2-TUBA1B-RELA 0 | WPMY1-ACTB-RAB5A 0 | WPMY1-CANX-COX4 0 | WPMY1-GM130-SQSTM1 0 | WPMY1-TP53BP1-CLTA 0 | WPMY1-TUBA1B-RELA 0

Cc1c(OCC(F)(F)F)ccnc1CS(=O)c1nc2ccccc2[nH]1 (stereo not given) [lansoprazole]
inactive: A549-ACTB-RAB5A 0 | A549-CANX-COX4 0 | A549-GM130-SQSTM1 0 | A549-TP53BP1-CLTA 0 | A549-TUBA1B-RELA 0 | HepG2-ACTB-RAB5A 0 | HepG2-CANX-COX4 0 | HepG2-GM130-SQSTM1 0 | HepG2-TP53BP1-CLTA 0 | HepG2-TUBA1B-RELA 0 | WPMY1-ACTB-RAB5A 0 | WPMY1-CANX-COX4 0 | WPMY1-GM130-SQSTM1 0 | WPMY1-TP53BP1-CLTA 0 | WPMY1-TUBA1B-RELA 0

C[C@H](Cc1cc2c(c(C(N)=O)c1)N(CCCO)CC2)NCCOc1ccccc1OCC(F)(F)F [silodosin]
inactive: A549-ACTB-RAB5A 0 | A549-CANX-COX4 0 | A549-GM130-SQSTM1 0 | A549-TP53BP1-CLTA 0 | A549-TUBA1B-RELA 0 | HepG2-ACTB-RAB5A 0 | HepG2-CANX-COX4 0 | HepG2-GM130-SQSTM1 0 | HepG2-TP53BP1-CLTA 0 | HepG2-TUBA1B-RELA 0 | WPMY1-ACTB-RAB5A 0 | WPMY1-CANX-COX4 0 | WPMY1-GM130-SQSTM1 0 | WPMY1-TP53BP1-CLTA 0 | WPMY1-TUBA1B-RELA 0

CCc1nn(CCCN2CCN(c3cccc(Cl)c3)CC2)c(=O)n1CCOc1ccccc1 [nefazodone]
inactive: A549-ACTB-RAB5A 0 | A549-CANX-COX4 0 | A549-GM130-SQSTM1 0 | A549-TP53BP1-CLTA 0 | A549-TUBA1B-RELA 0 | HepG2-ACTB-RAB5A 0 | HepG2-CANX-COX4 0 | HepG2-GM130-SQSTM1 0 | HepG2-TP53BP1-CLTA 0 | HepG2-TUBA1B-RELA 0 | WPMY1-ACTB-RAB5A 0 | WPMY1-CANX-COX4 0 | WPMY1-GM130-SQSTM1 0 | WPMY1-TP53BP1-CLTA 0 | WPMY1-TUBA1B-RELA 0

O=C1NCCCC1C(=O)NCCc1c[nH]c2ccc(O)cc12 (stereo not given)
inactive: A549-ACTB-RAB5A 0 | A549-CANX-COX4 0 | A549-GM130-SQSTM1 0 | A549-TP53BP1-CLTA 0 | A549-TUBA1B-RELA 0 | HepG2-ACTB-RAB5A 0 | HepG2-CANX-COX4 0 | HepG2-GM130-SQSTM1 0 | HepG2-TP53BP1-CLTA 0 | HepG2-TUBA1B-RELA 0 | WPMY1-ACTB-RAB5A 0 | WPMY1-CANX-COX4 0 | WPMY1-GM130-SQSTM1 0 | WPMY1-TP53BP1-CLTA 0 | WPMY1-TUBA1B-RELA 0

C=C(C)[C@@H]1CC[C@]2(CO)CC[C@]3(C)[C@H](CC[C@@H]4[C@@]5(C)CC[C@H](O)C(C)(C)[C@@H]5CC[C@]43C)[C@@H]12 [Betulin]
inactive: A549-ACTB-RAB5A 0 | A549-CANX-COX4 0 | A549-GM130-SQSTM1 0 | A549-TP53BP1-CLTA 0 | A549-TUBA1B-RELA 0 | HepG2-ACTB-RAB5A 0 | HepG2-CANX-COX4 0 | HepG2-GM130-SQSTM1 0 | HepG2-TP53BP1-CLTA 0 | HepG2-TUBA1B-RELA 0 | WPMY1-ACTB-RAB5A 0 | WPMY1-CANX-COX4 0 | WPMY1-GM130-SQSTM1 0 | WPMY1-TP53BP1-CLTA 0 | WPMY1-TUBA1B-RELA 0

CC(=O)OC(C)C[N+](C)(C)C (stereo not given) [methacholine]
inactive: A549-ACTB-RAB5A 0 | A549-CANX-COX4 0 | A549-GM130-SQSTM1 0 | A549-TP53BP1-CLTA 0 | A549-TUBA1B-RELA 0 | HepG2-ACTB-RAB5A 0 | HepG2-CANX-COX4 0 | HepG2-GM130-SQSTM1 0 | HepG2-TP53BP1-CLTA 0 | HepG2-TUBA1B-RELA 0 | WPMY1-ACTB-RAB5A 0 | WPMY1-CANX-COX4 0 | WPMY1-GM130-SQSTM1 0 | WPMY1-TP53BP1-CLTA 0 | WPMY1-TUBA1B-RELA 0

COCC(=O)N[C@@H](Cc1ccc(-c2cc(Cl)cc(Cl)c2)cc1)[C@H](O)[C@@H](O)C(=O)O
inactive: A549-ACTB-RAB5A 0 | A549-CANX-COX4 0 | A549-GM130-SQSTM1 0 | A549-TP53BP1-CLTA 0 | A549-TUBA1B-RELA 0 | HepG2-ACTB-RAB5A 0 | HepG2-CANX-COX4 0 | HepG2-GM130-SQSTM1 0 | HepG2-TP53BP1-CLTA 0 | HepG2-TUBA1B-RELA 0 | WPMY1-ACTB-RAB5A 0 | WPMY1-CANX-COX4 0 | WPMY1-GM130-SQSTM1 0 | WPMY1-TP53BP1-CLTA 0 | WPMY1-TUBA1B-RELA 0
